The results in this text go back to PubChem BioAssay (Tox21).

Values joined by “and” are separate entries in the source; they are usually repeats but may differ in a detail not shown here. Equal values may be shown once. Inconclusive results are not listed. Entries that show only a call come without a potency. A structure can be active in one record and inactive in another. Active and inactive are the calls of the source. Calls come from the whole dose curve; as a rule, active = well fitted cell-killing curve with a large enough effect in the repeat runs; inconclusive = weak or mixed curves, or effect the other way; inactive = no such curve, though single readings can be large or run the other way.
Note: nearly all actives have a fitted effect of over 50% in size.

A short description of one assay: qHTS assay to identify small molecule agonists of the vitamin D receptor (VDR) signaling pathway - cell viability counter screen (AID 743224). Note: potency is the fitted concentration of half-maximal effect. The settings on record: VDR-bla HEK293T viability, CellTiter-Glo luminescence, 16 h; series mostly up to 62.6 µM. Summed up: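 Here cell health was gauged by luminescent ATP detection (CellTiter-Glo, 30 min RT) in VDR-bla cells that had been incubated with test compounds for 16 h at 37C and 5% CO2.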
For `O=C1CC(=O)NC(=O)N1`, the Potency entry is “inactive”. The same measure, in the same setting: the result for `S=C=S` reads “inactive”. As for `Cn1c(CCCC(=O)O)nc2cc(N(CCCl)CCCl)ccc21`, the Potency result is “inactive”. On to `CCSC(=O)Cl`, for which the Potency entry was “inactive”.

As to `CCC(C)(C#N)N=NC(C)(C#N)CC` (centres undefined), the Potency result was “inactive”. Still for that read-out and setting: the result for `COP(=O)(OC)O/C(C)=C/C(=O)N(C)C` reads “inactive”. Same read-out and setting: as for `COc1ccc(C=O)cc1O`, the entry is “inactive”; as for `CCOC(=O)C(Cl)Cc1cc(-n2nc(C)n(C(F)F)c2=O)c(F)cc1Cl` (centres undefined), “inactive”; as for `CCN[C@@H](C)Cc1ccccc1`, “inactive”. Same read-out and setting: as for `O=C1C2CC=CCC2C(=O)N1SC(Cl)(Cl)Cl` (centres undefined), the entry is “inactive and 6.81 µM (active)”. Take `CCN(CCO)CCn1c(Cc2ccccc2)nc2c1c(=O)n(C)c(=O)n2C`: the Potency result was “inactive”. On the same count and under the same terms, the result for `CCOC(=O)C(SP(=S)(OC)OC)c1ccccc1` (centres undefined) reads “inactive”. On the same count and under the same terms, as for `CCOC(=O)NC(C)(C)Cc1ccc(Cl)cc1`, the entry is “inactive”; as for `C=CCc1cc(OC)c2c(c1)OCO2`, “inactive”; as for `CN1COCN(Cc2cnc(Cl)s2)/C1=N\[N+](=O)[O-]`, “inactive”. The same measure, in the same setting: the result for `NC(=O)CS(=O)C(c1ccccc1)c1ccccc1` (centres undefined) reads “inactive”. As for `CCCCCCCCSC(=O)Oc1cc(Cl)nnc1-c1ccccc1`, the Potency entry was “inactive”. As for `ClC1=C(Cl)C2(Cl)C(CBr)CC1(Cl)C2(Cl)Cl` (centres undefined), the Potency was 34.7 µM (active) and inactive. Still for that read-out and setting: the result for `Cc1cccc2sc3nncn3c12` reads “inactive”. For `C/C(=N\NC(=O)Nc1cc(F)cc(F)c1)c1ncccc1C(=O)O`, the Potency entry was “inactive”. Regarding `CNC(=O)O/N=C(/CSC)C(C)(C)C`, the Potency result is “inactive”.

For `COC(=O)c1ccc(CBr)cc1`, the Potency entry is “inactive”.

Take `CCN(CC)C1CCCCC1`: the Potency entry was “inactive”.

As for `CC(C)(N)Cc1ccccc1Cl`, the Potency entry is “inactive”. Same read-out and setting: as for `CC#Cc1cc(C)nc(Nc2ccccc2)n1`, the entry is “inactive”. The same measure, in the same setting: as for `CON(C)C(=O)Nc1ccc(Br)cc1`, the entry is “inactive”.

The next assay can be described thus: qHTS assay to identify small molecule antagonists of the vitamin D receptor (VDR) signaling pathway - cell viability counter screen (AID 743225). The settings on record: VDR-bla HEK293T viability, CellTiter-Glo luminescence, 16 h; series mostly up to 61 µM. Summed up:
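VDR-UAS-bla HEK 293T cells were plated and incubated 4 h at 37C, then dosed with compound plus 3 nM (final) 1-alpha,25-dihydroxyvitamin D3 for 16 h. After the 2 h beta-lactamase read, viability in the same wells was read as CellTiter-Glo luminescence after 30 min at room temperature.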
In general terms: In qHTS, concentration-response curves come from the screen itself.
As for `O=C1CC(=O)NC(=O)N1`, the Potency entry is “inactive”. The same measure, in the same setting: the result for `CC(C)[N+](C)(CCC(C(N)=O)(c1ccccc1)c1ccccc1)C(C)C` reads “inactive”. For the molecule `S=C=S`, the Potency result is “inactive”. Still for that read-out and setting: as for `Cn1c(CCCC(=O)O)nc2cc(N(CCCl)CCCl)ccc21`, the entry is “inactive”; as for `CCSC(=O)Cl`, “inactive”; as for `CC(C)(C)c1cc(O)ccc1O`, “inactive”. Still for that read-out and setting: the result for `CCC(C)(C#N)N=NC(C)(C#N)CC` (centres undefined) reads “inactive”; that for `O=C(Cl)C(Cl)Cl`, “inactive”. On the same count and under the same terms, the result for `COc1ccc(C=O)cc1O` reads “inactive”; that for `CCN[C@@H](C)Cc1ccccc1`, “inactive”; that for `CCN(CCO)CCn1c(Cc2ccccc2)nc2c1c(=O)n(C)c(=O)n2C`, “inactive”.

As to `CCOC(=O)C(SP(=S)(OC)OC)c1ccccc1` (centres undefined), the Potency result was “inactive”. Still for that read-out and setting: as for `CCOC(=O)NC(C)(C)Cc1ccc(Cl)cc1`, the entry is “inactive”. Still for that read-out and setting: the result for `C=CCc1cc(OC)c2c(c1)OCO2` reads “inactive”.

`CN1COCN(Cc2cnc(Cl)s2)/C1=N\[N+](=O)[O-]`: the Potency entry was “inactive”. As to `NC(=O)CS(=O)C(c1ccccc1)c1ccccc1` (centres undefined), the Potency entry is “inactive”. The same measure, in the same setting: the result for `CCCCCCCCSC(=O)Oc1cc(Cl)nnc1-c1ccccc1` reads “inactive”; that for `C1CN2CCC1CC2`, “inactive”. Same read-out and setting: as for `ClC1=C(Cl)C2(Cl)C(CBr)CC1(Cl)C2(Cl)Cl` (centres undefined), the entry is “inactive”; as for `CCC1(c2ccccc2)C(=O)N(COC)C(=O)N(COC)C1=O`, “inactive”; as for `NNC(N)=O`, “inactive”.

As to `Cc1cccc2sc3nncn3c12`, the Potency result was “inactive”.

Turning to `C/C(=N\NC(=O)Nc1cc(F)cc(F)c1)c1ncccc1C(=O)O`, the Potency result was “inactive”. Still for that read-out and setting: as for `CNC(=O)O/N=C(/CSC)C(C)(C)C`, the entry is “inactive”; as for `CCN(CC)C1CCCCC1`, “inactive”. The same measure, in the same setting: the result for `CC#Cc1cc(C)nc(Nc2ccccc2)n1` reads “inactive”; that for `CON(C)C(=O)Nc1ccc(Br)cc1`, “inactive”; that for `CC1NCCOC1c1ccccc1` (centres undefined), “inactive”.
